# Laboratory results published in PubChem BioAssay AID1490 (National Center for Advancing Translational Sciences (NCATS), 2009).
# In all, about 310,000 compounds went through this assay and about 11,000 (3.5%) were called active. About 4% were inconclusive and are not listed. Calls come from the whole dose curve; as a rule, active = well fitted inhibition curve with a large enough effect; inconclusive = small, poorly fitted or top-dose-only effect, or another doubt; inactive = no such curve, though single readings can be large or run the other way. For the sample, actives were picked, then their nearest neighbours and some compounds at random.
# Target: 4'-phosphopantetheinyl transferase ffp (Bacillus subtilis) (UniProt Q9F4F7)
# Assay: qHTS Assay for Inhibitors of Bacillus subtilis Sfp phosphopantetheinyl transferase (PPTase);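 note: the enzyme is Sfp with the accession as filed and its product quenches rhodamine fluorescence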;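 for largest response in the series, negative = inhibition: 0% = enzyme reaction without inhibitor and -100% = no enzyme wells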
# Conditions: Biochemical Sfp PPTase activity
# Method in brief: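 Step 1, compound plus 15 nM Sfp-PPTase, 15 min, room temperature. Step 2, add rhodamine-CoA (5 uM) and BHQ-2-YbbR (12.5 uM). Step 3, read 525/598 nm fluorescence at 0 and 30 min.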
# Potency is the fitted concentration of half-maximal effect.
SMILES,"largest response in the series, negative = inhibition",Potency
O=C(O)CC1=C(Nc2ccccc2)C(=O)N(c2ccccc2)C1c1ccc(Cl)cc1 (configuration not stated),18.5% (inactive),
S=C(NCc1ccco1)Nc1ccc2c(c1)OCCO2,,28.2 µM (active)
O=[N+]([O-])c1ccc(N2CCN(c3ccc(F)cc3)CC2)cn1,10.5% (inactive),
Cc1ccc(C(=O)Nc2cccc3ncccc23)cc1[N+](=O)[O-],9.98% (inactive),
CC1Cc2cc(/C(O)=C3\C(=O)C(=O)N(Cc4cccnc4)C3c3ccccc3F)ccc2O1 (configuration not stated),11.3% (inactive),
CC(C)OC(=O)c1cc(NC(=O)C2C3CCC(O3)C2C(=O)O)cc(C(=O)OC(C)C)c1 (configuration not stated),12.5% (inactive),
COc1ccccc1NC(=O)CSc1nnc(-c2ccoc2C)n1CCc1ccccc1,-0.913% (inactive),
CCOC(=O)C1=C(C(=O)OCC)C(C(=O)OCC)N(S(=O)(=O)C(F)(F)F)c2ccccc21 (configuration not stated),6.6% (inactive),
Cc1ccc(C2NC(C(=O)O)CS2)cc1 (configuration not stated),,70.8 µM (active)
C[n+]1ccccc1C1CCCC/C1=N\Nc1ccc([N+](=O)[O-])cc1[N+](=O)[O-] (configuration not stated),-1.83% (inactive),
CCN(CC)S(=O)(=O)c1cc([N+](=O)[O-])ccc1NNC(=O)Nc1ccccc1,,56.2 µM (active)
Cc1ccc(NS(=O)(=O)c2ccc(N/N=C/c3ccccc3OCC(=O)O)c([N+](=O)[O-])c2)c(C)c1,,79.4 µM (active)
CC(C)(C)OC(=O)NCCCC1=CC2=CC(=O)C(C)(OC(=O)c3ccco3)C(=O)C2=CO1 (configuration not stated),-0.751% (inactive),
c1ccc(-c2nc(NCc3ccco3)c3ccccc3n2)cc1,,11.2 µM (active)
COc1ccccc1-c1nnc(SCC(=O)Nc2ccccc2)o1,1.67% (inactive),
CC(C)C(=O)Nc1ccc(C(=O)NNC(=O)c2cccs2)cc1,-14.7% (inactive),
COc1cccc(Cn2cc(/C=N/NC(=O)c3cc(O)cc(O)c3)c3ccccc32)c1,-18.5% (inactive),
C/C=C\C=C\C(=O)N1CC2(CC(c3cccc(NC(=O)/C(C)=C\C)c3)=NO2)C[C@H]1C(N)=O (some centres not stated),,15.8 µM (active)
O=C(N/N=C/c1cc2c(cc1Br)OCO2)C1COc2ccccc2O1 (configuration not stated),0.904% (inactive),
O=c1oc(-c2ccco2)nc2sc3c(c12)CCCCC3,2.61% (inactive),
COc1ccc(OCC(=O)NNC(=O)c2ccc(-c3ccccc3)cc2)cc1,-6.16% (inactive),
COc1c2c(cc3occ(-c4ccc5c(c4)OCO5)c(=O)c13)OC(C)(C)C=C2,,39.8 µM (active)
CC(CCc1ccccc1)NC(=O)COC(=O)c1ccc(F)cc1 (configuration not stated),-4.51% (inactive),

SMILES,"largest response in the series, negative = inhibition",Potency
COCCn1nnnc1C(c1cc2ccc(OC)cc2[nH]c1=O)N1CCc2ccccc2C1 (configuration not stated),,12.6 µM (active)
CC(NS(=O)(=O)c1ccc(Br)cc1)C(=O)NCC1CCCO1 (configuration not stated),16.5% (inactive),
CCOC(=O)C1CN(S(=O)(=O)c2ccc(OC)cc2)c2cc(Cl)ccc2O1 (configuration not stated),3.4% (inactive),
O=C(NCc1ccccn1)c1cc(Br)ccc1Cl,-2.95% (inactive),
CC1(C)CC(CC(=O)O)C(=O)O1 (configuration not stated),-8.59% (inactive),
COCCNC(=O)Nc1ccc2nc(-c3ccco3)c(-c3ccco3)nc2c1,,4.47 µM (active)
N#Cc1cccc(NC(=O)CN2CCCCCC2)c1,7.01% (inactive),
Cc1nn(-c2ccccc2)c(Cl)c1/C=N/NC(=O)c1nn(C)cc1[N+](=O)[O-],-3.09% (inactive),
CCC(C(=O)NCCC(C)C)N(Cc1ccccc1Cl)C(=O)c1snc(C(N)=O)c1N (configuration not stated),7.3% (inactive),
Cc1ccc(C2CC(=O)NC(SCC(=O)OCc3ccccc3)=C2C#N)o1 (configuration not stated),-27.5% (inactive),
O=C(N/N=C\C1CC=CCC1)c1ccc(Br)o1 (configuration not stated),5.57% (inactive),
O=c1cc(-c2ccc(O)cc2)oc2c(-c3cc(-c4cc(=O)c5c(O)cc(O)cc5o4)ccc3O)c(O)ccc12,-11.5% (inactive),
COc1ccccc1N1CCN(C(=O)c2ccc(NC3=NC4CS(=O)(=O)CC4S3)cc2)CC1 (configuration not stated),11.2% (inactive),
Nc1nonc1-n1nnc(C(=O)N/N=C\c2ccncc2)c1CN1CCCCC1,21.3% (inactive),
C/[N+]([O-])=C\c1ccc([N+](=O)[O-])o1,10% (inactive),
COc1ccc(N2CCN(C(=O)CSc3ncnc4c3cnn4-c3ccc(OC)cc3)CC2)cc1,-1.71% (inactive),
Cc1ccc(CNC(=O)C(=O)c2cn(CC(=O)N3CCOCC3)c3ccccc23)cc1,6.58% (inactive),
C/C(=N\NC(=O)c1cc(-c2ccc(O)cc2)nc2ccccc12)c1cccnc1,0.726% (inactive),
Nc1ccccc1Sc1ccc(C(F)(F)F)cc1[N+](=O)[O-],4.01% (inactive),
CCN(CC)CCCNC(=O)CCn1nc(-c2ccc(Cl)cc2)ccc1=O,13.6% (inactive),
CN(C)S(=O)(=O)c1ccc(N2CCCC2)c(C(=O)Nc2cccc(F)c2)c1,-1.67% (inactive),
CCc1nc(NCCO)c(C#N)c2c1CCCC2,-0.704% (inactive),
O=C(CCc1nnc(Cc2ccc3c(c2)OCO3)o1)NCCc1ccccc1Cl,-0.572% (inactive),

SMILES,"largest response in the series, negative = inhibition",Potency
CCn1c(SCC(=O)NC2CC2)nnc1-c1ccncc1,12.1% (inactive),
C#CC(C)(C)NC(=O)c1cnc(-c2ccccc2)nc1-c1ccccc1,8.13% (inactive),
c1ccc(COc2nsnc2N2CCOCC2)cc1,,28.2 µM (active)
Cc1ccc(CCN2CC(C(=O)NCCc3ccccc3)CC2=O)cc1 (configuration not stated),20.9% (inactive),
COc1cc(OC)c(C(=O)N2CCCC2)cc1OC,10.6% (inactive),
O=C(N/C(=C\c1ccc(O)cc1)C(=O)N1CCCCC1)c1ccccc1,11.6% (inactive),
O=C(N/N=C/c1ccco1)c1ccc(C(=O)N/N=C/c2ccco2)o1,22% (inactive),
CCOC(=O)C(C)n1cnc2c(nnn2-c2ccc(F)cc2)c1=O (configuration not stated),8.12% (inactive),
C=CC1=C2C=C(C3CC3)N(C(CO)CO)C=C2C(=O)C(C)(OC(=O)c2ccco2)C1=O (configuration not stated),11.3% (inactive),
CCN(CC)c1ccc(C(=O)N/N=C(\C)c2cccc(OC)c2)cc1,-1.28% (inactive),
CN(Cc1ccccc1)C(=O)C1CCCN(c2ncnc3c2nc2n3CCCCC2)C1 (configuration not stated),-5.59% (inactive),
c1nnc2c3c4c(sc3ncn12)CCC4,-1.58% (inactive),
Cc1ccc(C(=O)NNC(=O)c2cc3cc4ccccc4nc3s2)cc1,-2.23% (inactive),
Cc1cccc(C(=O)Nc2ccc(C(=O)N/N=C/c3cccc(C)n3)cc2)c1,-3.6% (inactive),
Cc1ccc(NC(=O)c2cc(-c3ccccc3O)n[nH]2)cc1C,13.9% (inactive),
COc1ccc(CCNC(=O)Cc2ccc(C)cc2)cc1OC,,39.8 µM (active)
Cc1cc(C)nc(N/N=C/c2ccc([N+](=O)[O-])o2)n1,,79.4 µM (active)
NS(=O)(=O)c1ccc(NC(=S)NNC(=O)c2cccs2)cc1,,15.8 µM (active)
OC(COc1ccc2ccccc2c1)CN1CCOCC1 (configuration not stated),11.8% (inactive),
COc1cc(C(=O)NC(=S)NCc2ccco2)cc(OC)c1OC,,44.7 µM (active)
O=S(=O)(c1ccc(Cl)s1)N1CCC2(CC1)OCCO2,23.5% (inactive),
CC1CC(C)CN(CCCNC(=O)Cn2ncc3c([nH]c4ccccc43)c2=O)C1 (configuration not stated),5.5% (inactive),
CC(C)c1cnc(NC(=O)Cc2ccccc2)s1,26.8% (inactive),

SMILES,"largest response in the series, negative = inhibition",Potency
Cc1ccc2c(c1)N(CC(=O)NCC1CCCO1)C(=O)CO2 (configuration not stated),20.7% (inactive),
COc1ccc(Cl)cc1NS(=O)(=O)c1cccc(C(=O)NCC2CCCO2)c1 (configuration not stated),12.9% (inactive),
COc1ccc(NC(=O)CCS(=O)(=O)c2cc3c(cc2Cl)NC(=O)CO3)cc1OC,8.75% (inactive),
O=C(N/N=C/C=C/c1ccco1)c1cccs1,,10 µM (active)
NCCCC[C@@H]1NC(=O)[C@H](CCC(=O)O)NC(=O)c2cc([N+](=O)[O-])cc(I)c2NCC[C@@H](C(N)=O)NC1=O,,31.6 µM (active)
Cc1ccc(OCC(=O)Nc2ccc(N3CCN(C(=O)c4ccco4)CC3)cc2)c(C)c1,-9.57% (inactive),
Cc1ccc(Nc2nc(-c3sc(NC(=O)c4ccccc4)nc3C)cs2)cc1,0.727% (inactive),
Cc1c(C=O)c2ccccc2n1CCOc1ccccc1,-1.13% (inactive),
O=C(NC(=S)Nc1ccc2oc(=O)ccc2c1)c1ccc(-c2cccc(Cl)c2Cl)o1,,79.4 µM (active)
O=C(Nc1cccc2ncccc12)C(Cl)(Cl)Cl,5.72% (inactive),
NS(=O)(=O)c1ccc(CCNC(=S)Nc2ccc(S(N)(=O)=O)cc2)cc1,,20 µM (active)
Cc1ccc(/C=C2\SC(=S)N(CCC(=O)Nc3ccc(O)cc3)C2=O)cc1,15.8% (inactive),
COc1ccc(NS(=O)(=O)c2cc3c(cc2C)N(C(C)=O)CCO3)cc1,15.7% (inactive),
CCOC(=O)C1=NOC(Cn2cc(C(C)=O)c(=O)[nH]c2=O)C1 (configuration not stated),15.9% (inactive),
CCCCN(C)CCNC(=O)C1CCCN(S(=O)(=O)c2cccc3nsnc23)C1 (configuration not stated),11.4% (inactive),
CN1C2CCC1CC(NC(=O)c1ccc([N+](=O)[O-])cc1)C2 (configuration not stated),9.32% (inactive),
CCOC(=O)c1c(-c2ccc(-c3ccccc3)cc2)csc1NC(=O)CCC(=O)O,-8.3% (inactive),
O=C(O)c1cc([N+](=O)[O-])c(Nc2cccc3ccccc23)c([N+](=O)[O-])c1,-7.55% (inactive),
CC(=O)c1sc(N/N=C\c2ccc(C)cc2)nc1C,-20.4% (inactive),
COC(=O)c1ccc(CSc2ccccc2C)o1,17.7% (inactive),
CCc1ccnc(NC(=O)Nc2ccc(OCc3ccccc3)cc2)c1,-0.979% (inactive),
CCCCc1nnc(NC(=O)CSc2nc(C)cc(=O)[nH]2)s1,9.76% (inactive),
Cc1cccc(N2C(=O)SC(SC(=Nc3ccccc3)Nc3ccccc3)C2=O)c1 (configuration not stated),,10 µM (active)
